# From PubChem BioAssay
# Rows were chosen to be rich in hits. Some 6.2% of all compounds tested hit in one or more screens of this group.
# KB-3-1 tox – kills parental KB-3-1 adenocarcinoma cells | KB-3-1 viability, CellTiter-Glo ATP luminescence, 72 h | Potency, µM (highest dose often 46.1 µM), usual class: cytotoxic | 1.4% of 400,000 active; further: on the % scale 0 is the no-effect control and ±100 the full control effect; nearly all actives have a fitted effect of over 60% in size
#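 Viability of parental KB-3-1 cells, measured by CellTiter-Glo luminescence, followed a 72 h incubation at 37 °C with pinned compounds in phenol-red-free DMEM containing 10% FBS.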
# KB-V1 MDR tox – kills drug-selected multidrug resistant KB-V1 cells. 3.4% of 400,000 active. Potency, µM (highest dose often 46.1 µM), most hits filed as cytotoxic. AID 1347076. KB-V1 MDR cells viability, CellTiter-Glo, 72 h; further: on the % scale 0 is the no-effect control and ±100 the full control effect; nearly all actives have a fitted effect of over 60% in size
#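 Potencies derive from concentration-effect curves fitted to normalized luminescence (CellTiter-Glo) of KB-V1 cells treated for 72 h at 37 degrees C in phenol-red-free DMEM containing 10% FBS.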
# HT1080NT lethal – kills 2HG-producing HT-1080-NT fibrosarcoma cells; 1.6% of 360,000 active; Potency, µM (series often up to 46.1 µM), inactives show at the highest dose activity, negative = less viability, usual class: cytotoxic; HT-1080-NT fibrosarcoma viability, CellTiter-Glo ATP luminescence, 48 h;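 further: NT is the 2HG producing partner of a matched IDH1 knockdown line; 0% = DMSO-treated cells and -100% = media-only wells without cells; nearly all actives have a fitted effect of over 55% in size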
#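 Compounds were tested in concentration-response format on HT-1080-NT cells for 48 hours at 37 degrees C. Cell viability came from CellTiter-Glo luminescence; curves were classified by r2, response magnitude and activity.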
# ATXN viability – cell viability loss in ATXN counter-screen; 0.49% of 400,000 active; Potency, µM (doses to about 56.7 µM), actives largely listed as cytotoxic; AID 651635; S2 cells (HEK-293 line with an ATXN2-luciferase reporter) viability, CellTiter-Fluor protease fluorescence, 24 h; further: nearly all actives have a fitted effect of over 40% in size
# ATXN2 expr inh – inhibitors of ATXN2 expression | HEK-293 ATXN2-luciferase reporter, luminescence, 24 h | Potency, µM (top dose mostly 57 µM), for inactives: at the top dose activity change, negative = inhibition, usual class: inhibitors | 0.72% of 360,000 active; further: on the % scale 0 is the no-effect control and ±100 the full control effect; nearly all actives have a fitted effect of over 55% in size
#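 ATXN2-luciferase reporter cells (luciferase flanked by upstream and downstream ATXN2 gene portions) were treated 24 h at 37 °C with compounds at up to 57 uM. SteadyGlo luminescence gave expression; GF-AFC fluorescence gave viability.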
# HT1080 IDH1KD tx – HT-1080 IDH1 knockdown cell toxicity (counter line). Potency, µM (highest dose often 46.1 µM), for the others: at the highest dose activity, negative = toxicity, usual class: cytotoxic. HT-1080 IDH1 knockdown viability, ATP luminescence, 48 h. 2% of 360,000 active;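 further: 0% = DMSO wells and -100% = cell-free medium wells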
#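 IDH1KD HT-1080 cells, 750/well, RPMI + 5% FBS; compound pinned after 2 h settling; 48 h, 37 °C; CellTiter-Glo luminescence; % activity normalised to DMSO and no-cell wells; curves fitted, classed by r2 and efficacy.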
# * marks the source's active call; other numbers are inactive results; i = inactive; u = inconclusive; x = no result shown; [ ] = another dose, or the depositor's remark. The call rests on the fitted dose curve; in most records, active means well fitted curve in the direction sought with a large enough effect; inconclusive means small, poorly fitted or top-dose-only effect, or another doubt; inactive means no such curve, though single readings can be large; an effect the other way counts as inactive or inconclusive. Potency means the concentration at half of the fitted maximal effect.
SMILES,KB-3-1 tox,KB-V1 MDR tox,HT1080NT lethal,ATXN viability,ATXN2 expr inh,HT1080 IDH1KD tx
COc1cc(C)c(Sc2cnc(NC(=O)c3ccc(CNC(C)C(C)(C)C)cc3)s2)cc1C(=O)N1CCN(C(C)=O)CC1 (centres undefined),x,x,x,x,8.63µM*,x
COc1cc(OC)c(NC(=O)C2CCN(S(=O)(=O)c3ccc4c(c3)oc(=O)n4C)CC2)cc1Cl,i,u,x,i,-6.3%,x
CCCc1cnc(Nc2nc(C(N)Cc3ccc(C(F)(F)F)cc3)cs2)nc1 (centres undefined),u,u,16.4µM*,x,-15.8%,u
COc1ccc(Nc2nc3ccccc3c(=O)s2)c(OC)c1,i,i,-1.0%,u,5.4%,4.1%
O=S(=O)(c1ccc(F)cc1)n1ccc(-c2cccc(OCc3c(F)cccc3Cl)c2)n1,u,20.6µM*,-5.9%,u,1.3%,-8.3%
O=C(C[C@H]1C[C@H](C(=O)N2CCOCC2)[C@@]2(CCC3CCCC3)c3[nH]c4cc(-c5ccco5)ccc4c3CCN2C1=O)NCCN1CCOCC1,u,i,-19.0%,x,u,u
CN(CC(=O)Nc1ccccc1C(=O)N1CCCC1)S(=O)(=O)c1ccc(Cl)cc1,i,7.31µM*,7.9%,i,0.8%,-1.3%
Cc1ccc(S(=O)(=O)Nc2ccccc2O)cc1,i,i,-0.5%,x,x,7.6%
COc1cc(CN2CCc3nnc(C(NS(C)(=O)=O)C(C)C)n3CC2)ccc1F (centres undefined),x,x,x,i,x,x
Cc1cccn2c(=O)c3cc(C(=O)NCCc4ccccc4)c(=N)n(Cc4ccco4)c3nc12,i,u,6.51µM*,i,u,5.17µM*
CC1(C)NC(=O)N(CCOCCOc2ccc3ccccc3c2Br)C1=O,i,20.6µM*,-15.6%,u,56.4%,u
CN(C(=O)/C(N=Nc1cccc(C(F)(F)F)c1)=C(\O)C(F)(F)F)c1ccccc1,i,u,11.2µM*,i,-4.2%,u
CCCC/C=C1/CCC(CN(C)C)C1=O (centres undefined),u,u,5.1%,x,u,-26.8%
CCSc1nnc(NC(=O)CSc2nnc(Cc3cccn3C)n2-c2ccc(F)cc2)s1,i,16.4µM*,-5.6%,i,-5.5%,5.9%
O=C(c1ccccc1OCc1ccccc1Br)N1CCN(c2ncccn2)CC1,u,6.51µM*,u,i,41.1%,u
CC(C)n1cc(/C=N\NC(=O)c2cc3c(ccc4ccccc43)o2)c2ccccc21,i,i,3.2%,i,9.2%,2.1%
CCOC(=O)c1ccc(COC(=O)c2ccc3c(c2)-c2ccccc2C3=O)cc1,i,14.6µM*,7.2%,i,0.6%,8.5%
CC(C)Oc1ccc(CN=C(N)N=C(N)N)cc1Cl,u,i,u,i,-1.8%[11.3 µM],u
O=C(N/N=C/c1cn(-c2ccccc2)nc1-c1cc2ccccc2o1)c1c[nH]c2ccccc12,i,i,-23.5%,i,45.8%,-22.8%
CCc1cccc(NC(=O)CCNS(=O)(=O)c2ccc3c(c2)CCN3C(C)=O)c1,i,i,x,i,-14.9%,x
COc1cccc(N2CCN(C(=O)c3ccc(CS(=O)c4ccccc4C)o3)CC2)c1 (centres undefined),1.03µM*,u,0.461µM*,i,-20.0%,0.731µM*
CC(C)OCCCN(Cc1ccco1)C(=O)c1cc2c(s1)-c1ccccc1OC2,16.4µM*,9.2µM*,x,u,u,x
Cc1ccc(C(C)C)c(OCC(=O)Nc2ccc3c(c2)nc(CCN2CCCCC2)n3C)c1,i,u,20.6µM*,x,u,16.4µM*
CSc1ccc(/C=N/Nc2nc(C)cc(=O)[nH]2)cc1,i,i,-0.2%,i,10.0%,1.4%
Cc1ccc(N(C(=O)Cn2nnc(-c3ccccc3)n2)C(C(=O)NC2CCCCC2)c2ccccn2)cc1C (centres undefined),i,1.16µM*,-2.5%,i,-1.2%,2.1%
SMILES,KB-3-1 tox,KB-V1 MDR tox,HT1080NT lethal,ATXN viability,ATXN2 expr inh,HT1080 IDH1KD tx
COc1ccc(C2CC(=O)N(CC(=O)Nc3ccc(C)c(Cl)c3)c3ccccc3S2)cc1OC (centres undefined),u,18.4µM*,x,i,11.4%,x
CCOC(=O)c1c(N2C(=O)C=CC2=O)sc(C)c1C,i,i,3.98µM*,u,u,5.01µM*
CC(=O)SCC(CC(=O)c1ccc(C)cc1)C(=O)O (centres undefined),x,x,x,i,-1.2%,x
COc1ccccc1N1CCN(C(=O)c2sc3nc(-c4ccc(F)cc4)cn3c2C)CC1,u,i,-14.9%,u,u,-13.0%
CC(=O)Nc1ccc(NC(=O)C2Cc3c(-c4ccc5c(c4)OCO5)ccnc3O2)cc1 (centres undefined),i,i,19.2%,i,5.9%,27.3%
COc1ccc(N(CC(=O)NC2CCCC2)C(=O)Cn2nnc(-c3ccc(C)cc3)n2)cc1,i,16.4µM*,-2.4%,i,-1.0%,-18.7%
O=C(Nc1ccccc1N1CCCC1)c1ccc(Cl)c(S(=O)(=O)N2CCOCC2)c1,i,14.6µM*,0.3%,i,-1.7%,-0.7%
CC1CCC2C(=O)N(c3ccc(Cc4ccncc4)cc3)C(=O)C2C1 (centres undefined),4.61µM*,10.3µM*,u,i,-17.5%,u
COc1cccc(Nc2nc3ccc(C(=O)c4ccccc4)cc3n3c(C)nnc23)c1,i,i,x,i,-10.6%,x
CC1C(=O)N(Cc2cn(CCC3OCCCO3)nn2)CCS(=O)(=O)N1Cc1ccc(-c2ccccc2)cc1 (centres undefined),i,i,0.5%,i,-14.4%,-4.0%
Cc1ccc(C(=O)N/C(=C\c2cccs2)C(=O)NC2CCCCC2)cc1,i,18.4µM*,-1.4%,i,-14.6%,-1.7%
Cc1cccc2cc(CN(C(=O)c3ccc(C(F)(F)F)cc3)C3CC3)c(N3CCC(O)CC3)nc12,x,x,x,i,x,x
Cc1ccc(-c2cc(=O)c3cc(F)ccc3[nH]2)cc1,u,u,-25.0%,i,33.1%,-15.9%
COc1ccc(CNc2oc(-c3ccc(COc4ccccc4C)o3)nc2C#N)cc1,u,i,x,u,-1.3%,x
O=C(Nc1ccc2c(c1)OCO2)c1cc(C2CC2)on1,u,i,u,u,4.4%,8.2µM*
Cc1cccc(N2CCN(C(=O)CC(NC(=O)c3ccccc3Cl)c3ccccc3)CC2)c1C (centres undefined),i,i,-17.2%,i,u,-15.7%
CCn1c(SCC(=O)Nc2ccc(C(C)=O)cc2)nc2nc3c(cc2c1=O)CCCC3,i,i,6.0%,28.2µM*,u,-8.9%
